In all, about 5,500 compounds went through this assay and about 2,000 (36%) were called active. About 18% were inconclusive and are not listed. Rule as the data show it: active = normalized growth mostly below about 0.91 (no sharp cut-off); inconclusive = no clear call, values can overlap the other calls; inactive = mostly above about 0.92. The list shows a part of the results.
Test: chemical genetic growth profiling, strain panel (AID 1159580);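 also: tested at 20 µM; growth read once vehicle control cultures reached saturation at 30 °C; 1 = growth at the plate median or of vehicle wells; lower values mean less growth of the strain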
Details: S. cerevisiae deletion strains, growth OD

Measured: normalized growth

CCOC(=O)c1oc2c(OC)c(O)cc(O)c2c(=O)c1-c1cc(OC)c(OC)c(OC)c1
active: locus YDR137W, strain rgp1, hits give low values 0.799 | locus YLR262C, strain YPT6 (second series), hits give low values 0.82
inactive: locus YAL021C, strain ccr4, hits give low values 0.985 | locus YAL026C, strain drs2, hits give low values 0.974 | locus YAL030W, strain snc1, hits give low values 0.968 | locus YBL061C, strain skt5, hits give low values 0.976 | locus YBR009C, strain hhf1, hits give low values 0.972 | locus YBR023C, strain chs3, hits give low values 0.972 | locus YBR171W, strain sec66, hits give low values 0.956 | locus YBR231C, strain swc5, hits give low values 0.974 | locus YBR279W, strain paf1, hits give low values 0.987 | locus YCL011C, strain gbp2, hits give low values 0.976 | locus YCL016C, strain dcc1, hits give low values 0.977 | locus YCL061C, strain MRC1, hits give low values 0.966 | locus YCL069W, strain vba3, hits give low values 0.989 | locus YCR088W, strain abp1, hits give low values 0.972 | locus YDL005C, strain med2, hits give low values 0.993 | locus YDL040C, strain nat1, hits give low values 0.983 | locus YDR001C, strain nth1, hits give low values 0.982 | locus YDR069C, strain doa4, hits give low values 0.991 | locus YDR159W, strain sac3, hits give low values 0.973 | locus YDR195W, strain ref2 1.05 | locus YDR297W, strain sur2, hits give low values 0.979 | locus YDR334W, strain swr1, hits give low values 0.98 | locus YDR335W, strain msn5, hits give low values 0.971 | locus YDR392W, strain spt3, hits give low values 0.878 | locus YEL003W, strain gim4, hits give low values 0.978 | locus YEL037C, strain rad23, hits give low values 0.98 | locus YEL061C, strain CIN8 (second series), hits give low values 0.978 | locus YER015W, strain faa2, hits give low values 0.986 | locus YER016W, strain bim1, hits give low values 0.969 | locus YER111C, strain swi4, hits give low values 0.989 | locus YER155C, strain BEM2 (second series), hits give low values 0.947 | locus YFR010W, strain ubp6, hits give low values 0.986 | locus YGL167C, strain pmr1, hits give low values 0.957 | locus YGL173C, strain kem1, hits give low values 0.965 | locus YGL227W, strain vid30, hits give low values 0.959 | locus YGL240W, strain doc1, hits give low values 0.948 | locus YGL253W, strain hxk2, hits give low values 0.974 | locus YHR013C, strain ard1, hits give low values 1.01 | locus YHR027C, strain rpn1, hits give low values 0.985 | locus YHR142W, strain chs7, hits give low values 0.955 | locus YJL092W, strain hpr5, hits give low values 0.973 | locus YJL095W, strain BCK1 (second series), hits give low values 0.975 | locus YJL115W, strain asf1, hits give low values 0.986 | locus YJL129C, strain trk1, hits give low values 0.977 | locus YJL154C, strain vps35, hits give low values 0.984 | locus YJL164C, strain tpk1, hits give low values 0.964 | locus YJL166W, strain qcr8, hits give low values 0.975 | locus YJL187C, strain SWE1, hits give low values 0.985 | locus YKL160W, strain elf1, hits give low values 0.966 | locus YKR026C, strain gcn3, hits give low values 0.97 | locus YKR091W, strain srl3, hits give low values 0.973 | locus YLL001W, strain dnm1, hits give low values 0.98 | locus YLL026W, hits give low values 0.968 | locus YLL041C, strain sdh2, hits give low values 0.974 | locus YLR027C, strain aat2, hits give low values 0.972 | locus YLR221C, strain rsa3, hits give low values 0.972 | locus YLR258W, strain gsy2, hits give low values 0.969 | locus YLR320W, strain mms22, hits give low values 0.901 | locus YLR342W, strain FKS1, hits give low values 0.971 | locus YLR357W, strain rsc2, hits give low values 1 | locus YLR370C, strain arc18, hits give low values 0.972 | locus YLR384C, strain iki3, hits give low values 0.982 | locus YML120C, strain ndi1, hits give low values 0.973 | locus YMR058W, strain fet3, hits give low values 0.976 | locus YMR125W, strain sto1, hits give low values 0.985 | locus YMR129W, hits give low values 0.978 | locus YMR205C, strain PFK2, hits give low values 0.933 | locus YMR231W, strain pep5, hits give low values 0.997 | locus YNL071W, strain lat1, hits give low values 0.959 | locus YNL209W, strain ssb2, hits give low values 0.98 | locus YNL248C, strain rpa49, hits give low values 0.958 | locus YNL322C, strain KRE1 (second series), hits give low values 0.971 | locus YNR049C, strain mso1, hits give low values 0.974 | locus YOR001W, strain rrp6, hits give low values 0.969 | locus YOR070C, strain gyp1, hits give low values 0.973 | locus YOR080W, strain dia2, hits give low values 0.985 | locus YOR083W, strain WHI5, hits give low values 0.965 | locus YOR106W, strain vam3, hits give low values 0.975 | locus YOR265W, strain rbl2, hits give low values 0.974 | locus YOR270C, strain vph1, hits give low values 0.915 | locus YOR290C, strain snf2, hits give low values 0.959 | locus YPL051W, strain arl3, hits give low values 0.963 | locus YPL078C, strain atp4, hits give low values 0.973 | locus YPL106C, strain sse1, hits give low values 0.997 | locus YPL240C, strain hsp82, hits give low values 0.964

From PubChem BioAssay AID1159580 (chemical genetic matrix, 2015)
